# Experimental data as given in paper PMC4336329 (PLoS ONE, 2015).
# About 14,000 (4.5%) of roughly 310,000 compounds showed an effect of 50% or more. Effects have a minus sign here. This is one part of a sample in which strong results are shown more often than they occur.
# Target: human ether-à-go-go-related gene (hERG) potassium channel (human, UniProt Q12809)
# Assay: primary screen, population patch clamp on CHO cells stably expressing hERG; higher = less effect of the substance
# 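Also: peak tail current of the secondary pulse compared with the same well before compound.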
# Chain of human ether-à-go-go-related gene (hERG) potassium channel (Q12809 whole entry, looked up): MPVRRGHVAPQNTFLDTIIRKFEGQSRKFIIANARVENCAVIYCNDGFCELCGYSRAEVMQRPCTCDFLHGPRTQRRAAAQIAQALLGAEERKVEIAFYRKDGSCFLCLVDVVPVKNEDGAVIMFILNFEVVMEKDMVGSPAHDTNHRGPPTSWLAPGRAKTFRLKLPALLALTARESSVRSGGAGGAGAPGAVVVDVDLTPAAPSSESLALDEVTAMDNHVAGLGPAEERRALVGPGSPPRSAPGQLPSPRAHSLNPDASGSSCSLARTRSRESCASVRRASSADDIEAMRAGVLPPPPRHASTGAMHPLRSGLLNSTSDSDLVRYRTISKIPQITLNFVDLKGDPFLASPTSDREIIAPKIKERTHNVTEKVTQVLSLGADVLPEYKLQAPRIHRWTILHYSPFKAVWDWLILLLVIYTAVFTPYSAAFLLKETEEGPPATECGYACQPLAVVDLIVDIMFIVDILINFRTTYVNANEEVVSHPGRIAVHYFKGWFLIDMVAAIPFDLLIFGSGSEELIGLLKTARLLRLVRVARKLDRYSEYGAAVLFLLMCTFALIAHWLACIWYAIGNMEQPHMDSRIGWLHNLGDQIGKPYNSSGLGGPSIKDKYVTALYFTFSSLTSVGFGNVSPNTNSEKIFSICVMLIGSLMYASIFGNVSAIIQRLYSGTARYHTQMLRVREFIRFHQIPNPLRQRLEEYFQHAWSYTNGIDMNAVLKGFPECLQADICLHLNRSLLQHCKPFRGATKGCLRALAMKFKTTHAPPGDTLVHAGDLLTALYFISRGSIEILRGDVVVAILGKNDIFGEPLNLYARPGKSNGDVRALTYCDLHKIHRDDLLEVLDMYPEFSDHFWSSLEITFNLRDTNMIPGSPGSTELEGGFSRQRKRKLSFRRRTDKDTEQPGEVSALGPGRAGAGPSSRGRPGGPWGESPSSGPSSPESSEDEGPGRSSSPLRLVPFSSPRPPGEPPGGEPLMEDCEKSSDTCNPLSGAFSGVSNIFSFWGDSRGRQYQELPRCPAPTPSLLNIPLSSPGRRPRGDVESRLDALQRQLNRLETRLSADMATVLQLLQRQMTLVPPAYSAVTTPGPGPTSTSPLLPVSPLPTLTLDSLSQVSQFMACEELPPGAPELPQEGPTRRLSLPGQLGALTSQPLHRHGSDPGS
row,SMILES,"hERG current change (%, negative = inhibition) at 10uM [%]"
1,COc1ccc(OC)c(S(=O)(=O)NCC(c2ccc3c(c2)OCO3)N2CCOCC2)c1 (stereo not drawn),-28.4
2,Cc1noc(C)c1CSc1nc2ccccc2s1,-10.1
3,COc1ccc(C)cc1NC(=O)NNC(=O)c1cc2ccccc2cc1O,12.1
4,CC1CCc2nc(NC(=O)CN3CCOCC3)sc2C1 (stereo not drawn),-4.5
5,O=C(c1cc2ccccc2s1)N1CCN(c2ccccn2)CC1,-11.5
6,COC(=O)C1=C(C)NC(C)=C(C(=O)OCCN(C)Cc2ccccc2)C1c1cccc([N+](=O)[O-])c1.Cl (stereo not drawn),0.0465
7,CN(CCC1CCOCC1)C(=O)C1CCC(=O)N(CCc2ccc(Cl)cc2)C1 (stereo not drawn),-62
8,COc1ccc(-c2noc(C(=O)NCc3ccccc3Cl)n2)cc1OC,0.607
9,CC1=CC=CC2=N/C(=N\S(=O)(=O)c3ccc(F)cc3F)c3ccccc3CN12,-20.3
10,Cc1cc(C)c(NC(=O)CSc2nnc(-c3ccco3)n2N)c(C)c1,-14.9
11,O=C(O)/C(=C\c1cccc(C(F)(F)F)c1)c1ccc(S(=O)(=O)N2CCCC2)s1,5.74
12,Cc1csc(NC(=O)CSc2nc(=O)n(CCN(C)C)c3c2CCCC3)n1,-55.9
13,COc1cc(OC)c(OC)cc1CN1CCCC(C(=O)c2ccccc2SC)C1 (stereo not drawn),-58.5
14,CCOc1ccccc1N1CCN(Cc2ccc(OC)c(OC)c2OC)CC1,-51.9
15,OC1(c2ccccc2F)CCN(Cc2nnnn2CCc2ccccc2)CC1,30.9
16,CC(=O)c1ccc(NC(=O)CO/N=C(\C)c2cccs2)cc1,-8.22
17,Cc1cccc(C(=O)NCC(c2ccco2)N2CCc3ccccc32)c1 (stereo not drawn),-25.6
18,CCN(CC)CCCn1c2c(c(SCC(=O)Nc3ccccc3Cl)nc1=O)CCC2,-55.4
19,CCOC(=O)C1(Cc2ccccc2)CCN(Cc2cccc(OC)c2O)CC1,-69.6

row,SMILES,"hERG current change (%, negative = inhibition) at 10uM [%]"
1,Cc1ccc(C(=O)N/C(=C\c2ccccc2)C(=O)NCCCn2ccnc2)cc1,-84.8
2,Cc1ccc(C)c(NC(=S)N(CCc2ccncc2)C(C)C)c1,-42.1
3,COc1ccc(CCn2c(=N)c(C(=O)NCCN3CCOCC3)cc3c(=O)n4cccc(C)c4nc32)cc1OC,-97.8
4,C=C1CCN([C@H](C(=O)NCc2ccccc2)C(C)C)S(=O)(=O)c2ccccc21,3.33
5,COc1ccc(C(CNCC(=O)Nc2ccccc2F)N(C)C)cc1.O=C(O)C(=O)O (stereo not drawn),-35.1
6,Cc1c(C(=O)OCC(C)(C)CN(C)C)oc2ccccc12.Cl,-52
7,O=C(Nc1ccccc1)N1CCN(Cc2ccc3c(c2)OCO3)CC1,-26.1
8,COc1ccc(NC(=O)/C(C#N)=C\c2cc(C)n(-c3ccc(Oc4ccc([N+](=O)[O-])cn4)cc3)c2C)cc1,10.8
9,COC(=O)C1=C(C)C(c2ccc(OC)cc2OC)NC(=O)N1 (stereo not drawn),13.1
10,CCC1CCC(N2CCN(c3ccccc3F)CC2)CC1 (stereo not drawn),-22.2
11,CC(O)c1c(OCc2ccccc2)ncnc1OCc1ccccc1 (stereo not drawn),-15.5
12,CCOC(=O)N1CCC(N2C(=O)c3ccccc3C2Nc2cc(OC)c(OC)c(OC)c2)CC1 (stereo not drawn),-17.8
13,O=C(Nc1cccc(-c2cccc(F)c2)c1)C1CCN(Cc2ccc(CO)o2)CC1,-70.3
14,CCc1cccc(C)c1NC(=O)Cn1nc(C)n2cccc2c1=O,22.9
15,Cc1ccccc1-c1nc(CN2CCC(C(=O)NCc3ccco3)CC2)c(C)o1,-73.6
16,Cc1ccc(/C=C2/SC(=S)N(CCCC(=O)Nc3cc([N+](=O)[O-])ccc3O)C2=O)cc1,13.1
17,O=C(c1ccccc1)N1CCN(C(=O)c2ccncc2)CC1,14.3
18,Cc1nnn(-c2nonc2N)c1C(=O)N/N=C/c1cccc2ccccc12,-7.26
19,COc1ccc(-n2c(Cc3cccn3C)nnc2SCC(=O)Nc2cccc(OC)c2)cc1,-23.4

row,SMILES,"hERG current change (%, negative = inhibition) at 10uM [%]"
1,C=CCSc1nnc(CNC(=O)c2ccccc2C)n1C(C)C,5.68
2,CCOC(=O)N1CCC(N2C(=O)c3ccccc3C2Nc2cc(C)cc(C)c2)CC1 (stereo not drawn),-21.8
3,O=C(Nc1nc2ccc(Cl)cc2s1)c1ccc(Br)o1,4.25
4,Cc1ccc2[nH]c3c(c2c1)SC(C)(C)CC3=O,3.75
5,COc1cc(/C=N/NC(=O)COc2ccccc2C)ccc1OC(=O)c1cccs1,-0.671
6,Cc1ccc(S(=O)(=O)N2CCN(C(=O)n3ccnc3)CC2)cc1,-5.76
7,N#Cc1ccc(OCC(=O)N2CCN(S(=O)(=O)c3ccc(Cl)s3)CC2)cc1,-69.5
8,Brc1ccc(-c2c(-c3ccsc3)sc3ccccc23)cn1,14.1
9,COc1ccccc1CC(=O)Nc1cccc(C(=O)Nc2nccs2)c1,-0.755
10,O=C(N/C(=C/c1ccc2c(c1)OCO2)C(=O)N1CCOCC1)c1cccs1,9.12
11,COc1ccc(S(=O)(=O)N2CCC(C(=O)NCCC(=O)NCc3ccncc3)CC2)cc1,11
12,COc1ccccc1C(=O)NNc1ncc(C)s1.Cl,-0.745
13,O=C(CCN1N=C(c2ccccc2)CCC1=O)NCCCN1CCOCC1,21.2
14,O=C(NCCc1c[nH]c2ccccc12)c1ccco1,3.71
15,O=C(c1ccc(F)cc1)N1CCCC(c2ccccc2)C1 (stereo not drawn),15.8
16,COc1cccc(NC(=O)CSc2nnc(Cc3cccn3C)n2-c2ccc(F)cc2)c1,-15.5
17,CCC1CCCCN1S(=O)(=O)c1ccc(C(=O)N(CCCN(C)C)c2nc3cc4c(cc3s2)OCO4)cc1.Cl (stereo not drawn),-56
18,Cc1cc(OCCN2CCCC2)cc(C(C)C)c1.O=C(O)C(=O)O,-0.795
19,O=C(CSc1n[nH]c(-c2ccco2)n1)Nc1sc2c(c1C(=O)Nc1ccccc1)CCCC2,-41
